According to PubChem BioAssay AID2283105 (EPA ToxCast):
The source made the active and inactive calls. Rule for the calls: active = hit-call score of the fitted dose curve at least 0.9, where 1 is the maximum; inactive = score below 0.9.

target: human CYP2E1, CYP2E1 (gene 1571) (UniProt P05181); experiment: NVS_ADME_hCYP2E1: NovaScreen (NVS) CYP450-related Enzyme Activity (ADME) Assay for human CYP2E1
Description: NVS_ADME_hCYP2E1 is a biochemical, single-readout assay that uses extracted gene-proteins in a cell-free assay. Measurements were taken 0.5 hour after chemical dosing in a 96-well plate.NVS_ADME_hCYP2E1 is one of one assay component(s) measured or calculated from the NVS_ADME_hCYP2E1 assay. It is designed to make measurements of enzyme activity, a form of enzyme reporter, as detected with fluorescence intensity signals by Fluorescence technology.Data from the assay component NVS_ADME_hCYP2E1 was analyzed into 1 assay endpoint. This assay endpoint, NVS_ADME_hCYP2E1, was analyzed in the positive analysis fitting direction relative to Acetonitrile as the negative control and baseline of activity. Using a type of enzyme reporter, loss-of-signal activity can be used to understand changes in the enzymatic activity as they relate to the gene CYP2E1. Furthermore, this assay endpoint can be referred to as a primary readout, because this assay has produced multiple assay endpoints where this one serves a enzymatic activity function. To generalize the intended target to other relatable targets, this assay endpoint is annotated to the cyp intended target family, where the subfamily is xenobiotic metabolism.
Binding assays used specific radioligands (tritiated, iodinated) with non-radioactive competitive displacement ligands in agonist or antagonist protocols (as indicated) and various reference compounds and inhibitors to titrate specific binding to receptors and transporters. Most enzyme assays (CYPs, kinases, phosphatases, proteases, HDACs) used recombinant protein and specific substrates (fluorescence mostly, some colorimetric and radioactive) and inhibitors, followed by a biochemical separation of substrate and product. All assays for the biochemical HTS were initially run in duplicate at a single concentration (10 uM for CYP450 assays and 25 uM for all others). Assay-chemical combinations meeting a pre-defined threshold (e.g., 30% inhibition and other criteria defined below) were then run in singleton concentration-response format with maximum concentration of 20 uM for CYPs and 50 uM for all others. Each assay was run with positive and negative controls, and concurrent controls on every plate. The follow-up (secondary) screen tested active chemical-pairs in concentration series, as well as a few additional assays not tested in the primary screen, some selected negative inactives, and several cases re-run in the concentration series for confirmatory purposes.

Sequence of human CYP2E1, CYP2E1 (gene 1571) (P05181 whole entry, looked up): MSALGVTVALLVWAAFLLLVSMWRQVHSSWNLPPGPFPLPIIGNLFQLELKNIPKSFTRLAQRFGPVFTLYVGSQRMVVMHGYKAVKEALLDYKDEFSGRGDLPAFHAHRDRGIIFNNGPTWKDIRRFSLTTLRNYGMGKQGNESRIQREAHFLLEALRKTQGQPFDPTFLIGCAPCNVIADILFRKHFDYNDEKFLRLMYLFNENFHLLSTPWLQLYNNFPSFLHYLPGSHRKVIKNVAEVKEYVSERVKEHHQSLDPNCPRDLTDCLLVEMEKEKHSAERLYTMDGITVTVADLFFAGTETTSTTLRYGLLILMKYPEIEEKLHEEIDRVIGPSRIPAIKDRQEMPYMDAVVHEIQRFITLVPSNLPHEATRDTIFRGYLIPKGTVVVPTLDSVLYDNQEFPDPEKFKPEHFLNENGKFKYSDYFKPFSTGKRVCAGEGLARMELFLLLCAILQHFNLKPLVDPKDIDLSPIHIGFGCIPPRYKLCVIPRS

Structure (SMILES)	outcome	AC50
COP(=S)(OC)Oc1ccc([N+](=O)[O-])cc1	inactive	
CC[C@H](C)[C@H]1O[C@]2(C=C[C@@H]1C)C[C@@H]1C[C@@H](C/C=C(\C)[C@@H](O[C@H]3C[C@H](OC)[C@@H](O[C@H]4C[C@H](OC)[C@@H](NC)[C@H](C)O4)[C@H](C)O3)[C@@H](C)/C=C/C=C3\CO[C@@H]4[C@H](O)C(C)=C[C@@H](C(=O)O1)[C@]34O)O2		551 nM (active)
FC(F)C(F)(F)OCC(Cn1cncn1)c1ccc(Cl)cc1Cl (configuration not stated)	inactive	
CCCN(CCOc1c(Cl)cc(Cl)cc1Cl)C(=O)n1ccnc1		486 nM (active)
CCC(=NOC/C=C/Cl)C1=C(O)CC(C2CCOCC2)CC1=O (configuration not stated)		3500 nM (active)
N#Cc1c[nH]cc1-c1cccc2c1OC(F)(F)O2	inactive	
CC(C)NC(=O)N1CC(=O)N(c2cc(Cl)cc(Cl)c2)C1=O	inactive	
CC(C)(C)C(O)C(Oc1ccc(Cl)cc1)n1cncn1 (configuration not stated)		604 nM (active)
COP(=S)(OC)SCn1nnc2ccccc2c1=O	inactive	
COP(=S)(OC)Oc1ccc([N+](=O)[O-])c(C)c1		319 nM (active)
COc1nn(CSP(=S)(OC)OC)c(=O)s1	inactive	
N#CSCSC#N	inactive	
